Assay results as given in PubChem BioAssay (NCI).
This is part of a sample that, as a whole, favours compounds with a hit. Of some 83,000 tested, about 20% had one in any assay.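 Growth was measured after 48 h exposure to one concentration of compound in 96-well plates. Values under 10 count as active.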 Activity calls are given as the source filed them.

Legend:
Assay in all cases: NCI-60 one-dose screen, 48 h (100 = growth as untreated, 0 = no growth, -100 = all killed)
Settings in all cases: 10 µM unless noted
NCI-H23 lung = test system: NCI-H23 lung
NCI-H226 lung = test system: NCI-H226 lung
NCI-H322M lung = test system: NCI-H322M lung
HOP-62 NSCLC = test system: HOP-62 NSCLC
NCI-H460 lung = test system: NCI-H460 lung
HOP-92 NSCLC = test system: HOP-92 NSCLC
NCI-H522 lung = test system: NCI-H522 lung
A549/ATCC NSCLC = test system: A549/ATCC NSCLC
786-0 renal = test system: 786-0 renal
COLO 205 colon = test system: COLO 205 colon
DU-145 prostate = test system: DU-145 prostate
K-562 leukemia = test system: K-562 leukemia
MALME-3M melanoma = test system: MALME-3M melanoma
MDA-MB-231 breast = test system: MDA-MB-231 breast
RXF 393 renal = test system: RXF 393 renal
SF-268 CNS = test system: SF-268 CNS
SF-295 CNS = test system: SF-295 CNS
SF-539 CNS = test system: SF-539 CNS
UACC-257 melanoma = test system: UACC-257 melanoma
M14 melanoma = test system: M14 melanoma

Measured: growth

C/C(=N/NC(N)=S)c1sc(Nc2cccc(Cl)c2)nc1C
inactive: NCI-H23 lung 89.4% | NCI-H226 lung 92% | NCI-H322M lung 77.9% | HOP-62 NSCLC 102% | NCI-H460 lung 92.9% | HOP-92 NSCLC 62.6% | NCI-H522 lung 42.6% | A549/ATCC NSCLC 92.5% | 786-0 renal 84.3% | COLO 205 colon 84.9% | DU-145 prostate 81.7% | K-562 leukemia 68.7% | MALME-3M melanoma 93.1% | MDA-MB-231 breast 65% | RXF 393 renal 89.6% | SF-268 CNS 75.1% | SF-295 CNS 88.7% | SF-539 CNS 83.7% | UACC-257 melanoma 101% | M14 melanoma 88.3%

CCc1ccccc1-n1c(N)c(C#N)c(-c2ccc(Cl)cc2)c(C#N)c1=O
inactive: NCI-H23 lung 107% | NCI-H226 lung 110% | NCI-H322M lung 140% | HOP-62 NSCLC 101% | NCI-H460 lung 111% | HOP-92 NSCLC 80% | NCI-H522 lung 94.2% | A549/ATCC NSCLC 117% | 786-0 renal 112% | COLO 205 colon 126% | DU-145 prostate 110% | K-562 leukemia 114% | MALME-3M melanoma 173% | MDA-MB-231 breast 94.8% | RXF 393 renal 113% | SF-268 CNS 104% | SF-295 CNS 99.3% | SF-539 CNS 103% | UACC-257 melanoma 125% | M14 melanoma 104%

c1cc(NCCc2ccncc2)nc(-n2cnc3ccccc32)c1
inactive: NCI-H23 lung 95.3% | NCI-H226 lung 76.6% | NCI-H322M lung 81.4% | HOP-62 NSCLC 90.7% | NCI-H460 lung 79% | HOP-92 NSCLC 93% | NCI-H522 lung 78.8% | A549/ATCC NSCLC 78.8% | 786-0 renal 92% | COLO 205 colon 123% | DU-145 prostate 85.7% | K-562 leukemia 88.6% | MALME-3M melanoma 103% | MDA-MB-231 breast 98.2% | RXF 393 renal 82.7% | SF-268 CNS 82.3% | SF-295 CNS 105% | SF-539 CNS 90.3% | UACC-257 melanoma 93.8% | M14 melanoma 94%

COc1ccc(-c2[nH]c3ccc(OC)cc3c2/C=C(\C#N)S(=O)(=O)c2ccccc2)cc1
active: NCI-H460 lung 4.64% | COLO 205 colon -43.4% | RXF 393 renal -7.82% | SF-539 CNS -37.8%
inactive: NCI-H23 lung 24.9% | NCI-H226 lung 72.3% | NCI-H322M lung 53.5% | HOP-62 NSCLC 69.1% | HOP-92 NSCLC 29.2% | NCI-H522 lung 34.5% | A549/ATCC NSCLC 23.5% | 786-0 renal 27.8% | DU-145 prostate 17.3% | K-562 leukemia 19.8% | MALME-3M melanoma 61.3% | MDA-MB-231 breast 14.9% | SF-268 CNS 33.8% | SF-295 CNS 10.6% | UACC-257 melanoma 81.7% | M14 melanoma 25.3%

c1ccc2cc(C[n+]3ccn(CCCCCCn4cc[n+](Cc5ccc6ccccc6c5)c4)c3)ccc2c1
inactive: NCI-H23 lung 30.5% | NCI-H226 lung 69.6% | NCI-H322M lung 76.2% | HOP-62 NSCLC 55.8% | NCI-H460 lung 24.6% | HOP-92 NSCLC 59.9% | NCI-H522 lung 33.1% | A549/ATCC NSCLC 38.6% | 786-0 renal 83.6% | COLO 205 colon 27.9% | DU-145 prostate 65.9% | K-562 leukemia 28.3% | MALME-3M melanoma 11.2% | MDA-MB-231 breast 84.1% | RXF 393 renal 87.4% | SF-268 CNS 55.6% | SF-295 CNS 48.3% | SF-539 CNS 56.3% | UACC-257 melanoma 61.9% | M14 melanoma 69.9%

Cc1ccc(C(=O)N/N=C/c2cccc(Oc3ccccc3)c2)cn1
inactive: NCI-H23 lung 70.7% | NCI-H226 lung 66.9% | NCI-H322M lung 82.3% | HOP-62 NSCLC 71.6% | NCI-H460 lung 33.3% | HOP-92 NSCLC 71.6% | NCI-H522 lung 31.5% | A549/ATCC NSCLC 54.1% | 786-0 renal 18.3% | COLO 205 colon 65.2% | DU-145 prostate 88.7% | K-562 leukemia 23.8% | MALME-3M melanoma 64.8% | MDA-MB-231 breast 65.3% | RXF 393 renal 71.6% | SF-268 CNS 79.1% | SF-295 CNS 41.6% | SF-539 CNS 72.9% | UACC-257 melanoma 72.4% | M14 melanoma 50%

COc1cc(C(=O)N2N=C(c3ccc(S(C)(=O)=O)cc3)CC2c2ccco2)cc(OC)c1OC (stereo not given)
inactive: NCI-H23 lung 76.9% | NCI-H226 lung 77.4% | NCI-H322M lung 95% | HOP-62 NSCLC 67.3% | NCI-H460 lung 58.2% | HOP-92 NSCLC 39.8% | NCI-H522 lung 11.9% | A549/ATCC NSCLC 58.2% | 786-0 renal 75.1% | COLO 205 colon 69.8% | DU-145 prostate 82.5% | K-562 leukemia 73.2% | MALME-3M melanoma 61.7% | MDA-MB-231 breast 66.4% | RXF 393 renal 66.4% | SF-268 CNS 87.6% | SF-295 CNS 42.9% | SF-539 CNS 79.1% | UACC-257 melanoma 80.6% | M14 melanoma 65.2%

COc1ccc2sc3c(NCCCNCCO)nc4ccccc4c3c(=O)c2c1
active: NCI-H460 lung -71.1% | COLO 205 colon -35.4% | K-562 leukemia -28.2% | MDA-MB-231 breast -12.9% | M14 melanoma -66.6%
inactive: NCI-H23 lung 63.6% | NCI-H226 lung 98% | NCI-H322M lung 72.8% | HOP-62 NSCLC 77.3% | HOP-92 NSCLC 31.2% | NCI-H522 lung 70.6% | A549/ATCC NSCLC 62.6% | 786-0 renal 63% | DU-145 prostate 41% | MALME-3M melanoma 85.9% | RXF 393 renal 52.3% | SF-268 CNS 50.8% | SF-295 CNS 85.7% | SF-539 CNS 45.5% | UACC-257 melanoma 92.3%
